Results with a measured potency or affinity are listed apart. Calls of active or inactive are those of the source.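 The calls were made as follows: active = a dose-response curve fit returns a half-maximal inhibitory concentration, extrapolated values included; inactive = the fit returns no such concentration.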
Each molecule was assayed against HMG-CoA reductase [Enterococcus faecalis] (UniProt Q9FD70) (assay: inhibitors of E. faecalis class II HMGR, confirmation, biochemical, Enterococcus faecalis (AID 1233)). Settings: purified E. faecalis HMGR, NADPH absorbance 340 nm kinetics; series mostly up to 100 µM.

outcome, inactive:
COc1cccc(C(=O)CN2C3=NCCCN3c3ccccc32)c1
O=C(COC(=O)C1CCC(=O)N1)Nc1ccc(Br)cc1 (centres undefined)
CCOC(=O)C(=O)Nc1ccc([N+](=O)[O-])cc1OC
CN(Cc1nc(-c2cnccn2)no1)C1CC(C)(C)NC(C)(C)C1
O=C(C1c2ccccc2C(=O)N2CCc3ccccc3C12)N1CCN(Cc2ccccc2)CC1 (centres undefined)
Cc1cccc(OCC(=O)NNC(=O)CCc2ccccc2)c1
CCCS(=O)(=O)N1CCN(C(=O)c2ccc(-c3ccccc3)cc2)CC1
CCOc1ccc(C2C(C#N)=C(N)Oc3cc(C)oc(=O)c32)cc1 (centres undefined)
Cc1ccc(NC(=O)NC2CCCCC2)cc1S(=O)(=O)N1CCOCC1
Cn1c(SCC(=O)c2ccc(F)cc2)nnc1-c1cccnc1
N#Cc1c(/N=C/c2ccco2)sc2c1CCCCC2
CCN(CC)Cc1c(C(=O)N2CCc3ccccc3C2)nc2ccc(Cl)cn12
Cc1cc(-c2ccccc2)nc(SCC(=O)N2CCCC2)n1
O=C(O)CCC(=O)NC(c1ccccc1)c1ccccc1
COC1(OC)N=C(NC(=O)Nc2ccccc2)C2(C#N)C(c3ccccc3)C12C#N (centres undefined)
CC(=O)C1=C(O)C(=O)N(C)C1c1ccccc1F (centres undefined)
COc1ccccc1C(=O)NCC(=O)NC1CCCc2ccccc21 (centres undefined)
Cc1ccc(Cn2nnc3c(=O)n(CC(=O)NCc4ccco4)cnc32)cc1
Cc1ccc(NC(=O)c2cc(S(=O)(=O)NCCC3=CCCCC3)ccc2F)cc1
